# Source: PubChem BioAssay (NCATS)
# Results filed as inconclusive are left out. A call without a number means that no potency is given here. A number with no mark means an inactive call. The source made the active and inactive calls. Calls come from the whole dose curve; as a rule, active = well fitted cell-killing curve with a large enough effect; inconclusive = small, poorly fitted or top-dose-only effect, or effect the other way; inactive = no such curve, though single readings can be large or run the other way.
# Key:
# [1] = Quantitative High-Throughput drug screen in 47 multiple myeloma cell lines against the NCATS MIPE library collection: OPM1_PLB cell viability assay (AID 1918989); settings: CellTiter-Glo, 48 h; series mostly up to 45.8 µM; note: nearly all actives have a fitted effect of over 40% in size; note: potency is the fitted concentration of half-maximal effect
# Procedure, shortened: (§1)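 500 cells/well per myeloma line exposed to pinned MIPE 4.0 compounds for 48 h at 37 °C, 5% CO2. Viability read as ATP by CellTiter-Glo luminescence, normalised to DMSO-only (100%) and media-only (0%) wells.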
# [2] = Quantitative High-Throughput drug screen in 47 multiple myeloma cell lines against the NCATS MIPE library collection: U266_ATCC cell viability assay (AID 1919864); settings: U266 myeloma viability, CellTiter-Glo ATP luminescence, 48 h; series mostly up to 45.8 µM; note: nearly all actives have a fitted effect of over 35% in size; note: potency is the fitted concentration of half-maximal effect
# Procedure, shortened: as §1
# [3] = Quantitative High-Throughput drug screen in 47 multiple myeloma cell lines against the NCATS MIPE library collection: XG6_PLB cell viability assay (AID 1919865); settings: XG6 myeloma viability, CellTiter-Glo ATP luminescence, 48 h; series mostly up to 45.8 µM; note: nearly all actives have a fitted effect of over 40% in size; note: potency is the fitted concentration of half-maximal effect
# Procedure, shortened: as §1
# [4] = Quantitative High-Throughput drug screen in 47 multiple myeloma cell lines against the NCATS MIPE library collection: OCIMY5_PLB cell viability assay (AID 1918988); settings: OCI-MY5 myeloma viability, ATP luminescence, 48 h; series mostly up to 45.8 µM; note: nearly all actives have a fitted effect of over 65% in size; note: potency is the fitted concentration of half-maximal effect
# Procedure, shortened: as §1
# [5] = Quantitative High-Throughput drug screen in 47 multiple myeloma cell lines against the NCATS MIPE library collection: SKMM1_PLB cell viability assay (AID 1919863); settings: SKMM1 myeloma viability, CellTiter-Glo ATP, 48 h; viability: active compounds read low; note: nearly all actives have a fitted effect of over 35% in size; note: potency is the fitted concentration of half-maximal effect
# Procedure, shortened: as §1
# [6] = Quantitative High-Throughput drug screen in 47 multiple myeloma cell lines against the NCATS MIPE library collection: UTMC2_PLB cell viability assay (AID 1919868); settings: CellTiter-Glo ATP luminescence, 48 h; viability (% of DMSO control): at 45.8 µM (top of the series); note: nearly all actives have a fitted effect of over 55% in size
# Procedure, shortened: as §1
# [7] = Quantitative High-Throughput drug screen in 47 multiple myeloma cell lines against the NCATS MIPE library collection: XG1_PLB cell viability assay (AID 1919866); settings: CellTiter-Glo ATP, 48 h; series mostly up to 45.8 µM; note: nearly all actives have a fitted effect of over 35% in size; note: potency is the fitted concentration of half-maximal effect
# Procedure, shortened: as §1
# [8] = Quantitative High-Throughput drug screen in 47 multiple myeloma cell lines against the NCATS MIPE library collection: PE2_PLB cell viability assay (AID 1919869); settings: PE2_PLB myeloma cells viability, ATP luminescence, 48 h; series mostly up to 45.8 µM; note: nearly all actives have a fitted effect of over 35% in size; note: potency is the fitted concentration of half-maximal effect
# Procedure, shortened: as §1
# [9] = Quantitative High-Throughput drug screen in 47 multiple myeloma cell lines against the NCATS MIPE library collection: VP6_DJ cell viability assay (AID 1919867); settings: ATP luminescence, 48 h; series mostly up to 45.8 µM; note: nearly all actives have a fitted effect of over 40% in size; note: potency is the fitted concentration of half-maximal effect
# Procedure, shortened: as §1
compound,measurement,setting,value
Cc1cc2c(F)c(Oc3ncnn4cc(OC[C@@H](C)O)c(C)c34)ccc2[nH]1,Potency,[1],20.9 µM (active)
same,Potency,[2],23.5 µM (active)
same,Potency,[3],0.743 µM (active)
CCOC(=O)N1CCC(=C2c3ccc(Cl)cc3CCc3cccnc32)CC1,Potency,[4],20.9 µM (active)
same,Potency,[5],20.9 µM (active)
same,Potency,[2],33.2 µM (active)
same,Potency,[6],inactive
c1ccc([C@H]2CN3CCSC3=N2)cc1,Potency,[4],inactive
same,Potency,[2],inactive
same,Potency,[3],23.5 µM (active)
same,Potency,[7],16.6 µM (active)
same,Potency,[6],inactive
same,Potency,[8],inactive
COc1ccc(CCN2CCN(CCCc3ccccc3)CC2)cc1OC,Potency,[1],inactive
same,viability,[5],104%
same,Potency,[3],4.69 µM (active)
same,Potency,[7],inactive
same,Potency,[8],inactive
CC(c1cc2ccccc2s1)N(O)C(N)=O (stereo not drawn),Potency,[1],inactive
same,Potency,[2],inactive
same,Potency,[3],inactive
same,Potency,[7],inactive
same,Potency,[9],3.32 µM (active)
same,Potency,[8],inactive
CNC(=O)c1ccc(N2C(=S)N(c3ccc(C#N)c(C(F)(F)F)c3)C(=O)C2(C)C)cc1F,Potency,[4],inactive
same,Potency,[1],inactive
same,Potency,[7],13.2 µM (active)
same,Potency,[8],inactive
O=C(O)CCc1ccc(NCc2cccc(Oc3ccccc3)c2)cc1,Potency,[4],inactive
same,viability,[5],111%
same,Potency,[3],inactive
same,Potency,[7],inactive
same,Potency,[9],inactive
same,Potency,[8],inactive
NC[C@H](O)c1ccc(O)c(O)c1,Potency,[4],1.32 µM (active)
same,Potency,[2],inactive
same,Potency,[3],inactive
same,Potency,[7],inactive
same,Potency,[9],2.96 µM (active)
same,Potency,[8],11.8 µM (active)
CC[C@@H](C)[C@H](NC(=O)[C@H](CC1CCCCC1)NC(=O)c1ccno1)C(=O)N1CCC2(CCc3ccccc32)CC1,Potency,[4],8.33 µM (active)
same,Potency,[1],inactive
same,Potency,[8],inactive
O=C1CCC(N2C(=O)c3ccccc3C2=O)C(=O)N1 (stereo not drawn),Potency,[1],inactive
same,Potency,[5],23.5 µM (active)
same,Potency,[2],18.7 µM (active)
same,Potency,[3],inactive
same,Potency,[7],3.72 µM (active)
same,Potency,[8],inactive
Nc1ncnc2nc(-c3ccc(N4CCOCC4)nc3)cc(-c3cccc(Br)c3)c12,Potency,[4],16.6 µM (active)
same,Potency,[1],20.9 µM (active)
same,Potency,[3],10.5 µM (active)
same,Potency,[7],16.6 µM (active)
same,Potency,[8],18.7 µM (active)
O=C(C1CC1)N1CC[C@@H](Cn2c(-c3ccc(-c4ccc5occc5c4)cc3)nc3cnccc32)C1,Potency,[4],4.18 µM (active)
same,viability,[5],107%
same,Potency,[7],16.6 µM (active)
Cc1cccc(-c2nn(C(=S)Nc3ccccc3)cc2-c2ccnc3ccccc23)n1,Potency,[4],1.48 µM (active)
same,Potency,[1],6.62 µM (active)
same,Potency,[3],inactive
same,Potency,[9],9.35 µM (active)
same,Potency,[8],7.43 µM (active)
NC(=O)c1ccc(I)c([N+](=O)[O-])c1,Potency,[1],23.5 µM (active)
same,viability,[5],102%
same,Potency,[7],18.7 µM (active)
same,Potency,[8],20.9 µM (active)
Cc1cc(C=c2sc3nc4ccccc4n3c2=O)c(C)n1-c1ccccc1,Potency,[4],4.69 µM (active)
same,Potency,[3],inactive
same,Potency,[9],inactive
same,Potency,[8],inactive
NC(=O)c1ccc(-c2nc(-c3ccc4c(c3)OCO4)c(-c3ccccn3)[nH]2)cc1,Potency,[4],9.35 µM (active)
same,Potency,[2],inactive
same,Potency,[3],inactive
Cc1ccc(N(CC2=NCCN2)c2cccc(O)c2)cc1,Potency,[4],23.5 µM (active)
same,Potency,[1],23.5 µM (active)
same,Potency,[9],inactive
COc1ccccc1-c1cccc(-c2c(O)c3cc(C#N)c(Cl)cc3[nH]c2=O)c1,Potency,[4],inactive
same,viability,[5],104%
same,Potency,[2],inactive
same,Potency,[3],34 µM (active)
same,Potency,[9],21.5 µM (active)
O=C(O)COCCN1CCN(C(c2ccccc2)c2ccc(Cl)cc2)CC1 (stereo not drawn),Potency,[4],inactive
same,Potency,[2],inactive
same,Potency,[3],inactive
same,Potency,[7],inactive
same,Potency,[9],inactive
same,Potency,[6],inactive
same,Potency,[8],inactive
